According to PubChem BioAssay (NCATS):
Where “and” joins values, the source holds several entries; their conditions need not be identical. Equal entries are not always repeated. Results filed as inconclusive are left out. Calls of active or inactive are those of the source. Calls follow the shape of the dose curve; as a rule, active = well fitted inhibition curve with a large enough effect; inconclusive = small, poorly fitted or top-dose-only effect; inactive = flat fitted curve, though single readings scatter.

Experiments:
SC27B = assay: qHTS profiling for inhibitors of Plasmodium falciparum proliferation (AID 504749); also: potency is read from the fitted curve at half-maximal effect; settings: P. falciparum in erythrocytes, SYBR Green DNA, 72 h; series mostly up to 28.7 µM
In short: (§1)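 Parasite proliferation within erythrocytes, 72 h exposure. Endpoint: SYBR Green I fluorescence after overnight lysis at room temperature. Controls: 0.29 uM artemisinin, DMSO.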

TAB109 = assay: as above; settings: P. falciparum in erythrocytes, SYBR Green DNA, 72 h; series mostly up to 28.7 µM
In short: as §1

TAB113 = assay: as above; settings: P. falciparum in erythrocytes, SYBR Green DNA, 72 h; series mostly up to 28.7 µM
In short: as §1

CRL-7250 = normal cell line; assay: Cytotoxic Profiling of Annotated Libraries Using Quantitative High-Throughput Screening (AID 1296008); settings: Five cell lines viability, CellTiter-Glo ATP luminescence, 48-72 h; max response: stronger effect = lower value; as to max response: % is scaled to controls: 0 for no effect and ±100 for the full control effect
In short: (§2)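 Compounds were pin-transferred onto cells and incubated 48 or 72 hr at 37 degree Celsius, 95% humidity. CellTiter-Glo was added, plates sat 10 min at room temperature, then ATP-coupled luminescence was imaged as the viability read-out.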

HaCat [1] = assay: as above; settings: Five cell lines viability, CellTiter-Glo ATP luminescence, 48-72 h; max response: stronger effect = lower value
In short: as §2

KB-3-1 = assay: as above; settings: Five cell lines viability, CellTiter-Glo ATP luminescence, 48-72 h; max response: stronger effect = lower value
In short: as §2

NIH3T3 [2] = assay: as above; settings: Five cell lines viability, CellTiter-Glo ATP luminescence, 48-72 h; max response: stronger effect = lower value
In short: as §2

HACAT [3] = assay: qHTS assay to identify novel small-molecules to repurpose for Merkel cell carcinoma treatment (AID 1296009); settings: MCC and control cell lines, CellTiter-Glo viability, 72 h; at 44.8 µM (top of the series) unless noted
In short: (§3)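 qHTS format: cells treated with library compounds in DMSO across 8 (NPC) or 11 (MIPE) concentrations. Readout after 72 hr at 37 degree celsius was CellTiter-Glo luminescence.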

MCC-13 = assay: as above; settings: MCC and control cell lines, CellTiter-Glo viability, 72 h; series mostly up to 46 µM
In short: as §3

MCC-26 = assay: as above; settings: MCC and control cell lines, CellTiter-Glo viability, 72 h; series mostly up to 46 µM
In short: as §3

MKL-1 = assay: as above; settings: MCC and control cell lines, CellTiter-Glo viability, 72 h; series mostly up to 46 µM
In short: as §3

UISO = assay: as above; settings: MCC and control cell lines, CellTiter-Glo viability, 72 h; series mostly up to 46 µM
In short: as §3

MKL-2 = assay: as above; settings: MCC and control cell lines, CellTiter-Glo viability, 72 h; series mostly up to 46 µM
In short: as §3

WaGa = assay: as above; settings: MCC and control cell lines, CellTiter-Glo viability, 72 h; series mostly up to 46 µM
In short: as §3

TAB165 = assay: qHTS profiling for inhibitors of Plasmodium falciparum proliferation (AID 504749); also: potency is read from the fitted curve at half-maximal effect; settings: P. falciparum in erythrocytes, SYBR Green DNA, 72 h; series mostly up to 28.7 µM
In short: as §1

W2 = assay: as above; settings: P. falciparum in erythrocytes, SYBR Green DNA, 72 h; series mostly up to 28.7 µM
In short: as §1

HEK293T = assay: qHTS assay to identify novel small-molecules to repurpose for Merkel cell carcinoma treatment (AID 1296009); settings: MCC and control cell lines, CellTiter-Glo viability, 72 h; at 44.8 µM (top of the series) unless noted
In short: as §3

NIH3T3 [4] = assay: as above; settings: MCC and control cell lines, CellTiter-Glo viability, 72 h; at 44.8 µM (top of the series) unless noted
In short: as §3

HEK293 = assay: Cytotoxic Profiling of Annotated Libraries Using Quantitative High-Throughput Screening (AID 1296008); settings: Five cell lines viability, CellTiter-Glo ATP luminescence, 48-72 h; max response: stronger effect = lower value; as to max response: % is scaled to controls: 0 for no effect and ±100 for the full control effect
In short: as §2
Also: nearly all actives have a fitted effect of over 60% in size.

O=C(N/N=C/c1ccc([N+](=O)[O-])o1)c1cc([N+](=O)[O-])cc([N+](=O)[O-])c1O
active: Potency (SC27B) 141 nM | Potency (TAB109) 14.1 nM | Potency (TAB113) 282 nM
inactive: max response (CRL-7250) -3.2% | outcome (HaCat [1]) | max response (KB-3-1) 15.7% | max response (NIH3T3 [2]) 1.92% | outcome (HACAT [3]) | outcome (MCC-13) | Potency (MCC-26) | Potency (MKL-1) | Potency (UISO)

C[C@]12Cc3cn[nH]c3C[C@@H]1CC[C@@H]1[C@@H]2CC[C@@]2(C)[C@H]1CC[C@]2(C)O
inactive: max response (CRL-7250) 0.607% | max response (HaCat [1]) 2.06% | max response (NIH3T3 [2]) 3.99% | outcome (MCC-13) | Potency (MKL-1) | Potency (MKL-2) | Potency (WaGa)

C[C@]12CC[C@H]3[C@@H](CCC4=CC(=O)CC[C@@H]43)[C@@H]1CC[C@@H]2OC(=O)CCc1ccco1
inactive: max response (CRL-7250) -3% | outcome (HaCat [1]) | max response (NIH3T3 [2]) -2.06% | outcome (HACAT [3]) | outcome (MCC-13) | Potency (MCC-26) | Potency (WaGa)

CN1C(=O)COc2c(C(=O)NC3CN4CCC3CC4)cc(Cl)cc21 (stereo unspecified)
inactive: Potency (SC27B) | Potency (TAB109) | Potency (TAB113) | Potency (TAB165) | Potency (W2) | max response (CRL-7250) -5.92% | max response (HaCat [1]) -0.711% and 2.67% | max response (KB-3-1) 2.45% | max response (NIH3T3 [2]) -0.6% and 1.75% | outcome (MCC-13) | Potency (MKL-1) | Potency (MKL-2) | Potency (UISO) | Potency (WaGa)

CCC1(c2ccc(N)cc2)CCC(=O)NC1=O (stereo unspecified)
inactive: max response (CRL-7250) 1.43% and -1.25% | max response (HaCat [1]) 2.56% and -2.32% | max response (KB-3-1) 5.24% and 0.522% | max response (NIH3T3 [2]) 1.87% and -15.6% | outcome (HEK293T) | outcome (MCC-13) | Potency (MKL-1) | Potency (MKL-2) | Potency (UISO) | Potency (WaGa)

NC(=O)CS(=O)C(c1ccccc1)c1ccccc1 (stereo unspecified)
inactive: Potency (SC27B) | Potency (TAB109) | Potency (TAB113) | Potency (TAB165) | Potency (W2) | max response (CRL-7250) 1.08% | max response (HaCat [1]) -6.49% | max response (KB-3-1) 3.03% | max response (NIH3T3 [2]) -4.5% | outcome (MCC-13) | Potency (MCC-26) | Potency (MKL-1) | Potency (MKL-2) | Potency (UISO) | Potency (WaGa)

CN1C(=O)NC(=O)C(C)(C2=CCCCC2)C1=O (stereo unspecified)
inactive: Potency (SC27B) | Potency (TAB109) | Potency (TAB113) | Potency (TAB165) | Potency (W2) | max response (CRL-7250) -9.98% | max response (HaCat [1]) -13.8% | max response (KB-3-1) -0.631% and -0.133% | outcome (NIH3T3 [2]) | outcome (HEK293T) | outcome (MCC-13) | Potency (MKL-1) | Potency (MKL-2) | outcome (NIH3T3 [4]) | Potency (UISO) | Potency (WaGa)

c1ccc(CN2CCNCC2)cc1
inactive: max response (CRL-7250) 3.96% | outcome (HaCat [1]) | max response (KB-3-1) -8.52% | max response (NIH3T3 [2]) -5.38% | outcome (HACAT [3]) inactive [at 155 µM] | outcome (MCC-13) | Potency (MKL-1) | Potency (MKL-2) | Potency (UISO) | Potency (WaGa)

CCN(CC)CCc1c[nH]c2ccccc12
inactive: max response (HEK293) -22% | max response (HaCat [1]) -3.07% | max response (KB-3-1) -19.3% | max response (NIH3T3 [2]) -2.44% | outcome (MCC-13) | Potency (MCC-26) | Potency (MKL-1) | Potency (MKL-2) | Potency (WaGa)

O=c1[nH]oc2c1CCNC2
inactive: Potency (SC27B) | Potency (TAB109) | Potency (TAB113) | Potency (TAB165) | Potency (W2) | max response (CRL-7250) -16.5% | outcome (HaCat [1]) | max response (KB-3-1) -7.07% | max response (NIH3T3 [2]) -9.67% | outcome (HACAT [3]) | outcome (MCC-13) | Potency (MCC-26) | Potency (MKL-1) | Potency (MKL-2) | Potency (UISO) | Potency (WaGa)

Clc1ccccc1N1CCNCC1
inactive: outcome (HEK293) | outcome (HaCat [1]) | outcome (NIH3T3 [2]) | outcome (HACAT [3]) | outcome (HEK293T) | outcome (MCC-13) | Potency (MKL-1) | Potency (MKL-2) | outcome (NIH3T3 [4]) | Potency (UISO) | Potency (WaGa)

CCC(C)C(C)(COC(N)=O)COC(N)=O (stereo unspecified)
inactive: max response (CRL-7250) 1.47% | max response (HaCat [1]) -3.56% | outcome (NIH3T3 [2]) | outcome (HEK293T) | outcome (MCC-13) | Potency (MCC-26) | Potency (MKL-1) | Potency (MKL-2) | outcome (NIH3T3 [4]) | Potency (UISO) | Potency (WaGa)

CCCN(CCC)C(=O)Cc1c(-c2ccc(Cl)cc2)nc2ccc(Cl)cn12
inactive: max response (CRL-7250) 0.585% | max response (HaCat [1]) -9.95% | max response (KB-3-1) -8.04% | max response (NIH3T3 [2]) 0.9% | outcome (MCC-13) | Potency (MKL-1) | Potency (MKL-2) | Potency (UISO) | Potency (WaGa)

CCOP(=S)(OCC)Oc1ccc2c(C)c(Cl)c(=O)oc2c1
active: Potency (TAB113) 7940 nM | Potency (W2) 6750 nM
inactive: max response (CRL-7250) -4.21% | max response (HaCat [1]) 0.247% | max response (KB-3-1) -7.69% | max response (NIH3T3 [2]) -7.51% | outcome (MCC-13) | Potency (MKL-1) | Potency (UISO)
